In the assay the target is T1, FARSB (UniProt Q9NSD9).
T1 sequence (whole entry): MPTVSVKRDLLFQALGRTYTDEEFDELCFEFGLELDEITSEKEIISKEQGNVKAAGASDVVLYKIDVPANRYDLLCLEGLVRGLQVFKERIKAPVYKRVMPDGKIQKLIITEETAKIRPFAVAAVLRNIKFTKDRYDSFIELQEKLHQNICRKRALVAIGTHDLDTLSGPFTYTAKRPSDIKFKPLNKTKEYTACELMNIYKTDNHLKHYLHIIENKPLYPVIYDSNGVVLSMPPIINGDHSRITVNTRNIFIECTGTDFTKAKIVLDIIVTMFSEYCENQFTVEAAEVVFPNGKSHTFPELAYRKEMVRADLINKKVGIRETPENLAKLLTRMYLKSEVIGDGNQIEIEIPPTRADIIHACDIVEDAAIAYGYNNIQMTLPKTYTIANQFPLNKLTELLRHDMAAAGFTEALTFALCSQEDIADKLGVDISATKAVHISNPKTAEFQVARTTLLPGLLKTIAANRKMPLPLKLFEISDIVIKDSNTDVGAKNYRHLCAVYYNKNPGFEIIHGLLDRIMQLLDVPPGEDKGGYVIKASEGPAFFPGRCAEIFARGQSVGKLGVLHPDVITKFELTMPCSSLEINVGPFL
Kind of assay: NP40-soluble protein abundance relative to vehicle (solubility fold change) (ratio); higher = more soluble protein in presence of GTP. How it is done: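 Solubility proteome profiling in Jurkat crude lysate. Lysate was treated with Mg-GTP (0.1-10 mM) for 10 min at room temperature and 3 min at 37 °C, then solubilised with 0.8% NP40 and benzonase, followed by ultracentrifugation. Proteins were quantified by TMT10 LC-MS/MS; the value is the NP40-soluble abundance relative to the NP40-processed vehicle, from 3 independent experiments.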

± gives the standard deviation of the averaged measurements. Of roughly 5,400 targets only a part is listed; those with the largest changes were picked by preference.

Regarding `Nc1nc2c(ncn2[C@@H]2O[C@H](COP(=O)(O)OP(=O)(O)OP(=O)(O)O)[C@@H](O)[C@H]2O)c(=O)[nH]1` [guanosine triphosphate], the NP40-soluble protein abundance was found to be 1.05 ± 0.043 (concentration: 0.1mM); 1.06 ± 0.074 (concentration: 0.5mM); 0.933 ± 0.035 (concentration: 1mM); 0.944 ± 0.091 (concentration: 2mM); 0.954 ± 0.064 (concentration: 4mM); 0.925 ± 0.059 (concentration: 6mM). Besides, the NP40-soluble protein abundance came out at 0.875 ± 0.012 (concentration: 8mM) and 0.844 ± 0.057 (concentration: 10mM).

These data come from the supplement of paper PMC6411743.
